The source of these data is publication PMC4336329 (PLoS ONE, 2015).

Molecules are shown by their SMILES. Among all 310,000 compounds or so, about 14,000 (4.5%) showed an effect of 50% or more. Effects have a minus sign here. The entries come from a sample that favours strong results as a whole.
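Further: peak tail current of the secondary pulse compared with the same well before compound.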

Sequence of human ether-à-go-go-related gene (hERG) potassium channel (Q12809 whole entry, looked up): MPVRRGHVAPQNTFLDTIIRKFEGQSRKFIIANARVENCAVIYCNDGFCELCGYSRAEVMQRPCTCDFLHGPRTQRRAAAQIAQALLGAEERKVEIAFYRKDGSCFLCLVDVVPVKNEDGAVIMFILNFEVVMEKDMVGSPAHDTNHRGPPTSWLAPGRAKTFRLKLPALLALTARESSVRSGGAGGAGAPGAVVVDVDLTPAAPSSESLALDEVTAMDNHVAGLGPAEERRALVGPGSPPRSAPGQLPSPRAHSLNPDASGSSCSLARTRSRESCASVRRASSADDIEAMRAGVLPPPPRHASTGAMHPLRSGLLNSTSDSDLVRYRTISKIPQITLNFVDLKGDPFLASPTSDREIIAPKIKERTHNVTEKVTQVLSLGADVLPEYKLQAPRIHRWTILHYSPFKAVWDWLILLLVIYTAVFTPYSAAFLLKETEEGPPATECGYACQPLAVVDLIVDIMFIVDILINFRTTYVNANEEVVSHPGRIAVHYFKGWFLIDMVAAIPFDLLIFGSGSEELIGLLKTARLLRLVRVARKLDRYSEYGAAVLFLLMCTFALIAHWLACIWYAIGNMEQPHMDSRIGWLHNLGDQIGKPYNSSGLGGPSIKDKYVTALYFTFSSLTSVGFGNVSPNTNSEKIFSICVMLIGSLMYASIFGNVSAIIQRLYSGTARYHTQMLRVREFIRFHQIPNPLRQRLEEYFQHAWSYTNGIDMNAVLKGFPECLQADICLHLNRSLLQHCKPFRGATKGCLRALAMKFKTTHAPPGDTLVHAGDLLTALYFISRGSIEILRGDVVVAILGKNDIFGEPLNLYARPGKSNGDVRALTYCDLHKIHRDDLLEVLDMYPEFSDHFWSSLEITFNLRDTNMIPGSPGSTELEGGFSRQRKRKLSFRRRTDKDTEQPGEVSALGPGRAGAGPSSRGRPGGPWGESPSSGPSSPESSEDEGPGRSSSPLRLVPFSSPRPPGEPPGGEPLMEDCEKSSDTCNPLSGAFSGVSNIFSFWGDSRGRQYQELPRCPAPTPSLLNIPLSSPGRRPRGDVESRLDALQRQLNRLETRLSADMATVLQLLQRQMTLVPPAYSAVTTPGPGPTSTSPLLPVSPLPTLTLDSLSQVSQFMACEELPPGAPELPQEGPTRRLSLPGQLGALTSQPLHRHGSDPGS

This test addresses human ether-à-go-go-related gene (hERG) potassium channel (human, UniProt Q12809). The test is described as follows: primary screen, population patch clamp on CHO cells stably expressing hERG; higher = less effect of the substance.
`NC(=O)CC(NC(=O)c1ccccc1)c1ccc(N2CCN(c3ccccc3)CC2)c([N+](=O)[O-])c1` (stereo not shown): the “hERG current change (%, negative = inhibition) at 10uM” value was 1.33%. In the case of `Cn1c(=O)c([N+](=O)[O-])c(NCC(O)c2ccccc2)c2ccccc21` (stereo not shown), the “hERG current change (%, negative = inhibition) at 10uM” value is given as -2.03%. Regarding `CCOc1ccc2c(c1)-c1c(ssc1=S)C(C)(C)N2C`, the “hERG current change (%, negative = inhibition) at 10uM” value was -3.7%. As to `CCN(CC)CCN(C(=O)c1ccc2c(c1)CCCC2)c1nc2ccc(F)cc2s1.Cl`, the “hERG current change (%, negative = inhibition) at 10uM” value stood at -1.94%. Then `O=C(c1cc2nc(-c3ccco3)cc(C(F)(F)F)n2n1)N1CCN(c2ccc(F)cc2)CC1`, with -34.5%. Then `O=C(/C=C/c1cccc([N+](=O)[O-])c1)c1ccc2c(c1)OCCO2`, with 3.36%; and `CC(=O)c1ccc(-n2nnnc2SCC(=O)Nc2cccc(NC(=O)c3ccco3)c2)cc1`, with 6.89%; and `Cl.c1ccc(CNc2nc(N3CCN(Cc4ccccc4)CC3)nc3ccccc23)cc1`, with -65.9%. On to `COC(=O)/C(=C\Nc1ccc(Cl)cc1Cl)NC(=O)c1ccccc1`, for which the “hERG current change (%, negative = inhibition) at 10uM” value is recorded as -4.83%.

Regarding `Cc1cccc(CCN=c2c([N+](=O)[O-])nn(-c3ccccc3)n2O)c1`, the “hERG current change (%, negative = inhibition) at 10uM” value was -15.5%. On to `Br.Cc1ccccc1Cn1c(=N)n(CC(=O)c2ccc([N+](=O)[O-])cc2)c2ccccc21`, for which the “hERG current change (%, negative = inhibition) at 10uM” value is -32.6%. For `O=C(CSCc1ccccc1)Nc1ccc(F)c(F)c1`, the “hERG current change (%, negative = inhibition) at 10uM” value is -3.2%.

Take `Cc1cccc2c1-c1sc(C(=O)NCCCN3CCCC(C)C3)cc1CO2` (stereo not shown): the “hERG current change (%, negative = inhibition) at 10uM” value is given as -77.9%. With `O=C(COc1ccccc1)N1CCN(CCN2C(=O)c3cccc4cccc(c34)C2=O)CC1`, the “hERG current change (%, negative = inhibition) at 10uM” value is recorded as -8.43%. For `Cc1ccc(-c2cc(C(=O)O)c3cc(Br)ccc3n2)s1`, the “hERG current change (%, negative = inhibition) at 10uM” value is on record as 16.7%. For `CC1CCN(CCc2nc3cc(NC(=O)C(C)C)ccc3n2C)CC1`, the “hERG current change (%, negative = inhibition) at 10uM” value is reported as -0.549%. On to `COC/C=C/C1=CC2=CC(=O)C(C)(OC(=O)c3cnc4ccccc4n3)C(=O)C2=CN1c1ccc(OC)cc1` (stereo not shown), for which the “hERG current change (%, negative = inhibition) at 10uM” value is -4.95%. Then `Cc1ccc(-c2nnc(N3CCCCC3)c3ccccc23)cc1S(=O)(=O)N1CCN(C)CC1`, with -58.7%; and `Cc1nnc(N/N=C/C2CC=CCC2)[nH]c1=O` (stereo not shown), with 7.06%; and `COc1ccccc1-c1ccc(Nc2ccc(C(=O)N3CCOCC3)cc2)nn1`, with -20.1%.

With `NS(=O)(=O)c1cc2c(cc1Cl)NCNS2(=O)=O`, the “hERG current change (%, negative = inhibition) at 10uM” value was -12.3%. For the compound `Cc1cccc(NC(=S)N(CCN2CCOCC2)Cc2ccccc2F)c1`, the “hERG current change (%, negative = inhibition) at 10uM” value is -25%. Take `O=C(c1ccc2c(c1)OCCCO2)N1CCCCC1`: the “hERG current change (%, negative = inhibition) at 10uM” value stood at 11.7%.

For the compound `Cl.c1ccc(-c2nc(NCc3ccco3)c3ccccc3n2)cc1`, the “hERG current change (%, negative = inhibition) at 10uM” value is recorded as -33.4%. For `O=c1[nH]c2ccc(Cl)cc2c(-c2ccccc2)c1N1CCN(c2ccccn2)CC1`, the “hERG current change (%, negative = inhibition) at 10uM” value stood at 6.61%. Then `CC(=O)Nc1nc2ccccc2[nH]1`, with -0.326%; and `Cc1nnc2ccc(-c3cccc(NS(C)(=O)=O)c3)nn12`, with -17.1%.

Consider `O=C(c1ccc(OC2CCN(C/C=C/c3ccc(F)cc3)CC2)cc1)N1CCCC1`, for which the “hERG current change (%, negative = inhibition) at 10uM” value is -75.5%. For `CC1CC(C)CN(CCOCCSc2ccc(Cl)cc2)C1.O=C(O)C(=O)O` (stereo not shown), the “hERG current change (%, negative = inhibition) at 10uM” value was -72.4%. `O=C(Nc1ccc[n+](CC(=O)c2cccc3ccccc23)c1)c1ccccc1.[Br-]`: the “hERG current change (%, negative = inhibition) at 10uM” value is recorded as -58.9%.

Take `O=C(Nc1cc(Oc2ccccc2)cc([N+](=O)[O-])c1)C12CC3CC(C1)CC(n1cnc(Cl)n1)(C3)C2`: the “hERG current change (%, negative = inhibition) at 10uM” value was 13.9%. Then `CCn1cc(C(=O)NCc2ccc(OC)cc2)c(=O)c2ccc(C)nc21`, with 22.1%; and `Cc1c(C(=O)N2CCCCC2)c(S(=O)(=O)N(C)Cc2ccccc2)c(C)n1C`, with 2.66%. In the case of `CC(C)n1c(C(F)(F)F)nc2cc(C(=O)N3CCOCC3)ccc21`, the “hERG current change (%, negative = inhibition) at 10uM” value stood at 16.3%. `CCN1CCN(C(c2ccccc2)c2nnnn2Cc2ccc(OC)cc2)CC1.Cl` (stereo not shown): the “hERG current change (%, negative = inhibition) at 10uM” value is 10.7%.

Consider `O=C(c1cccnc1Cl)N(Cc1ccccc1)Cc1ccccc1`, for which the “hERG current change (%, negative = inhibition) at 10uM” value is on record as -17.7%.

For `CN(CC(=O)Nc1ccc(C#N)cc1)Cc1ccc(Cl)cc1`, the “hERG current change (%, negative = inhibition) at 10uM” value is reported as -68.6%.

As to `CC1CCCCN1C(=O)CN1CCC(c2nc3ccc(Cl)cc3[nH]2)CC1` (stereo not shown), the “hERG current change (%, negative = inhibition) at 10uM” value was -60.2%. On to `Fc1ccc(CNCc2cccc(Br)c2)cc1`, for which the “hERG current change (%, negative = inhibition) at 10uM” value is reported as 13.9%. For `O=C(NCc1ccco1)c1cc(-c2ccncc2)nc2ccccc12`, the “hERG current change (%, negative = inhibition) at 10uM” value is listed as -18.5%. For `Oc1ccc(-[n+]2c(-c3ccccc3)cc(-c3ccccc3)cc2-c2ccccc2)cc1.[O-][Cl+3]([O-])([O-])[O-]`, the “hERG current change (%, negative = inhibition) at 10uM” value was -71.3%. Turning to `Cn1cc(S(=O)(=O)NCc2ccco2)c(=O)n(C)c1=O`, the “hERG current change (%, negative = inhibition) at 10uM” value is given as 3.03%. Then `COc1cccc(Nc2ncc(C(=O)O)c3ccccc23)c1`, with -1.48%. Then `CCOC(=O)c1cnc2c(Cl)cccc2c1NCCCN1CCOCC1`, with -44.7%. On to `Cn1nnnc1SCC(=O)NCc1ccc2c(c1)OCO2`, for which the “hERG current change (%, negative = inhibition) at 10uM” value worked out at 31.4%. Then `Cc1ccn2c(C(=O)N/N=C/c3ccc(CNC(=O)C(=O)Nc4ccc(C)c(C)c4)o3)c(C)nc2c1`, with -57%. On to `CC(C)c1nnc(NC(=O)CC(=O)Nc2ccccc2C(=O)O)s1`, for which the “hERG current change (%, negative = inhibition) at 10uM” value amounted to 4.72%.

Take `CC1C(=O)N2CCCc3cc(NC(=O)COc4ccc(Cl)cc4)cc1c32` (stereo not shown): the “hERG current change (%, negative = inhibition) at 10uM” value is -40.2%. As to `CC(=O)c1ccc(NC(=O)CCc2nnc3ccc(NCc4ccco4)nn23)cc1`, the “hERG current change (%, negative = inhibition) at 10uM” value is on record as 9.4%.

Consider `COc1ccc(CCN(C)C(=O)c2cc(=O)c3ccccc3o2)cc1OC`, for which the “hERG current change (%, negative = inhibition) at 10uM” value is reported as 7.6%.

In the case of `CCOc1cc(C2C(C(=O)O)c3cc(OCC)c(OCC)cc3C(=O)N2C)ccc1O` (stereo not shown), the “hERG current change (%, negative = inhibition) at 10uM” value is on record as 2.69%. For the compound `CCN(Cc1ccccc1)S(=O)(=O)c1cc(C(=O)NCC2CCCCC2)ccc1OC`, the “hERG current change (%, negative = inhibition) at 10uM” value is reported as -9.52%. Then `O=C(NC1CCSc2ccccc21)c1cc(S(=O)(=O)N2CCOCC2)ccc1Cl` (stereo not shown), with -18%. With `COc1ccc(OC)c(S(=O)(=O)N2CCC(C(=O)NCc3ccc4c(c3)OCO4)CC2)c1`, the “hERG current change (%, negative = inhibition) at 10uM” value is listed as -3.84%. On to `Cc1ccsc1C(=O)C1CCCN(Cc2cc(C(C)C)n[nH]2)C1` (stereo not shown), for which the “hERG current change (%, negative = inhibition) at 10uM” value is -43.9%.
